# Results filed as inconclusive are left out. Active and inactive are the calls of the source. The call rests on the fitted dose curve; in most records, active means well fitted activation curve with a large enough effect in the repeat runs; inconclusive means weak or mixed curves; inactive means no such curve, though single readings can be large or run the other way.
# Biological target: Aryl hydrocarbon receptor (Homo sapiens) (UniProt P35869)
# Assay: qHTS assay to identify small molecule that activate the aryl hydrocarbon receptor (AhR) signaling pathway (AID 743085); further: nearly all actives have a fitted effect of over 15% in size;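 on activation: HG2L7.5c1 human HepG2 liver cells with stably integrated DRE-driven firefly reporter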
# Details: HepG2 AhR-luc (HG2L7.5c1), luciferase, 24 h; series mostly up to 70.3 µM; activation: at the top concentration
# Source text: U.S. Tox21 Program National Center for Advancing Translational Sciences [NCATS] NIH Chemical Genomics Center [NCGC] U.S. Environmental Protection Agency [EPA] National Institutes of Environmental Health Sciences [NIEHS] National Toxicology Program [NTP] U.S. Food and Drug Administration [FDA] Tox21 Assay overview: The Aryl hydrocarbon Receptor (AhR), a member of the family of basic helix-loop-helix transcription factors, is crucial to adaptive responses to environmental changes. AhR mediates cellular responses to environmental pollutants such as aromatic hydrocarbons through induction of phase I and II enzymes but also interacts with other nuclear receptor signaling pathways. A cell based HepG2-AhR-luc assay (HG2L7.5c1 cell line, developed by Dr. Michael S. Denison, University of California at Davis, was used to assess the activation of AhR. HepG2 (human hepatocellular carcinoma) cells were stably transfected with an Ah receptor-responsive firefly luciferase reporter gene plasmid containing 20 dioxin responsive elements and luciferase reporter gene. Increased luciferase activity can be used to identify the compounds that induce AhR activation.
# Tox21 Assay Protocol Summary: 4000 cells in 5 uL/well were dispensed into white wall/solid bottom 1536-well plates using a Multidrop Combi (Thermo Fisher Scientific Inc., Waltham, MA) dispenser. After the assay plates were incubated at 37C for 5 h, 23 nL of compound or DMSO vehicle was transferred to the assay plates by a pintool station (Kalypsys, San Diego, CA). The plates were incubated at 37C for 24 hr. After 1 ul/well of CellTiter-Fluor reagent (Promega, Madison, WI) was added into the assay plates using a Flying Reagent Dispenser (FRD) (Aurora Discovery, CA), the assay plates were incubated at 37C for 30 min. The fluorescence intensity in the plates was measured using a ViewLux plate reader (PerkinElmer, Shelton, CT), followed by the addition of 4 uL of ONE-Glo Luciferase Assay reagent (Promega) using an FRD (Aurora Discovery). After the assay plates were incubated at room temperature for 30 min, luminescence intensity was measured using a ViewLux plate reader (Perkin Elmer).
# On the % scale 0 is the no-effect control and ±100 the full control effect; potency means the concentration at half of the fitted maximal effect.
# Aryl hydrocarbon receptor (Homo sapiens), sequence (P35869 whole entry, looked up): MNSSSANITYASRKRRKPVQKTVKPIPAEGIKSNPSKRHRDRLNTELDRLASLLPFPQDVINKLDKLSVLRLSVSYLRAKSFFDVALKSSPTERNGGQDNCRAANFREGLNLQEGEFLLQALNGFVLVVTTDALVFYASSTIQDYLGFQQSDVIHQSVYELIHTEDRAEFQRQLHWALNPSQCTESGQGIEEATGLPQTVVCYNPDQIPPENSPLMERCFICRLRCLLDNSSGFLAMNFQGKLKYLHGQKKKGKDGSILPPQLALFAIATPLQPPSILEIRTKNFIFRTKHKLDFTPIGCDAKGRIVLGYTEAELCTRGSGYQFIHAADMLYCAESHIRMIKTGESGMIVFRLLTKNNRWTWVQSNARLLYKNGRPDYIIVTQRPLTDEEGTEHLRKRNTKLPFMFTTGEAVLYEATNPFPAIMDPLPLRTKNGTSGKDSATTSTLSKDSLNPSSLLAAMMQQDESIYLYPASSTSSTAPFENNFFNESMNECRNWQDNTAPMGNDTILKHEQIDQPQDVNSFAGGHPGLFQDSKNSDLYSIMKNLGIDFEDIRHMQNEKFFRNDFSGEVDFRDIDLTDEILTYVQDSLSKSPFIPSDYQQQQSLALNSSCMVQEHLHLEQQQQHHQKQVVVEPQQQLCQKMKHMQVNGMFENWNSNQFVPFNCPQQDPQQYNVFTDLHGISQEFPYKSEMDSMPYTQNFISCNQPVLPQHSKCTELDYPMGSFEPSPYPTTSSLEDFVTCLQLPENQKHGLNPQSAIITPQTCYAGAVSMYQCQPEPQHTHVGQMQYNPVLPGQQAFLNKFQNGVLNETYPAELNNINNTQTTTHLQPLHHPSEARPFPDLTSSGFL
SMILES,activation,Potency
Clc1ccc(CSC(Cn2ccnc2)c2ccc(Cl)cc2Cl)cc1 (stereo not given),0.76% [at 32.5 µM] (inactive),–
CCCCN(CCCC)C(=S)[S-].CCCCN(CCCC)C(=S)[S-].[Zn+2],–,inactive
COC12CC[C@@]3(C[C@@H]1C(C)(O)C(C)(C)C)[C@H]1Cc4ccc(O)c5c4[C@@]3(CCN1CC1CC1)[C@H]2O5 (stereo not given in full),-8.9% (inactive),–
CCCN(CCC)CCc1c[nH]c2ccccc12,2.38% (inactive),–
O=C(Nc1ccc2[nH]ccc2c1)c1cc2cc(F)ccc2n1Cc1cccc(F)c1,-6.66% (inactive),–
Oc1ccc(C2(c3ccc(O)cc3)c3ccccc3-c3ccccc32)cc1,-2.16% (inactive),–
C[C@@H]1O[C@@H](O[C@@H]2C=C3CC[C@@H]4[C@H](CC[C@]5(C)[C@@H](c6ccc(=O)oc6)CC[C@]45O)[C@@]3(C)CC2)[C@H](O)[C@H](O)[C@H]1O,-4.57% [at 32.5 µM] (inactive),–
FC(Cl)(Cl)Cl,1.65% (inactive),–
S=C(SSC(=S)N1CCCCC1)N1CCCCC1,2.04% (inactive),–
CCc1nn(C)c(C(=O)NCc2ccc(C(C)(C)C)cc2)c1Cl,-0.345% (inactive),–
CC(C)N1C(=O)N(c2ccccc2)CSC1=NC(C)(C)C,0.918% (inactive),–
c1ccc(OCC2CO2)cc1 (stereo not given),-0.199% [at 95 µM] (inactive),–
O=c1[nH]c2ccccc2n1C1CCN(CCCC(c2ccc(F)cc2)c2ccc(F)cc2)CC1,–,inactive
CC(C)(C)c1ccc(CSc2cnn(C(C)(C)C)c(=O)c2Cl)cc1,-0.0303% (inactive),–
CC(C)(C)C(O)/C(=C\c1ccc(Cl)cc1Cl)n1cncn1 (stereo not given),-0.704% [at 95 µM] (inactive),–
CC(=O)[O-].[Tl+],-0.0309% [at 95 µM] (inactive),–
Fc1cccc(Cl)c1CCl,3.18% (inactive),–
CCCOCC(=Nc1ccc(Cl)cc1C(F)(F)F)n1ccnc1,-8.9% (inactive),–
O=[N+]([O-])c1cc([N+](=O)[O-])c2ccccc2c1,–,16.3 µM (active)
O=S(=O)(c1ccc(Cl)cc1)c1ccc(Cl)cc1,-3.59% [at 95 µM] (inactive),–

SMILES,activation,Potency
O=C(O)COc1nc(Cl)c(Cl)cc1Cl,5.61% [at 95 µM] (inactive),–
N#CCCC(Br)(C#N)CBr (stereo not given),-0.038% (inactive),–
CC1(c2ccc(Oc3ccccc3)cc2)OC(=O)N(Nc2ccccc2)C1=O (stereo not given),-2.15% [at 95 µM] (inactive),–
CCCN(CC)CC1COC2(CCC(C(C)(C)C)CC2)O1 (stereo not given),1.32% (inactive),–
Oc1c(Cl)c(Cl)cc(Cl)c1Cl,7.95% [at 95 µM] (inactive),–
N#CC(Cl)Cl,1.41% (inactive),–
CC(=O)Nc1ccc2c(c1)Cc1ccccc1-2,–,55.3 µM (active)
CC(C)[C@H](C(=O)OC(C#N)c1cccc(Oc2ccccc2)c1)c1ccc(OC(F)F)cc1 (stereo not given in full),0.683% (inactive),–
CC(C)CCCCCOC(=O)c1ccccc1C(=O)OCCCCCC(C)C,-0.968% (inactive),–
CN(C)S(=O)(=O)N(SC(F)(Cl)Cl)c1ccccc1,-5.46% (inactive),–
CC(C)(C)OO,5.99% (inactive),–
CN(C)C(=S)S,–,inactive
CC(C)(O)c1cnn2c(-c3ccc(F)c(-c4c(F)cccc4C#N)c3)cnc2n1,6.23% (inactive),–
COc1cccc(C(=O)CCN[C@@H](C)[C@H](O)c2ccccc2)c1,3.16% (inactive),–
CCCCCCCCCCCCCCCC[N+](C)(C)C,–,inactive
O=[N+]([O-])c1cc(C(F)(F)F)c(Cl)c([N+](=O)[O-])c1Cl,-3.65% (inactive),–
Nc1ccc(Sc2ccc(N)cc2)cc1,–,13.7 µM (active)
[Cd+2].[Cl-].[Cl-],–,inactive
C=CC(=O)OCC(COC(=O)C=C)(COC(=O)C=C)COC(=O)C=C,-0.621% (inactive),–
ClC1=C(Cl)[C@]2(Cl)[C@@H]3[C@@H]4C[C@@H]([C@H]5O[C@@H]45)[C@@H]3[C@@]1(Cl)C2(Cl)Cl,-4.68% (inactive),–
